# Compounds with a hit are over-represented: about 3.5% of the library has one in this group of screens.
# GPR151 activ: human GPR151 activation | activation, % at 11.2 µM | hit rate 1% among 650,000 | PathHunter beta-arrestin GPR151 cells, luminescence | Q8TDV0; in the data active = activation above about 4.9%;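 note: 0% = median of compound wells and 100% = cells with positive control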
# FBW7 act: activators of human E3 ligase FBW7. normalized activity (activation), % at 26.1 µM. AlphaScreen FBW7–phospho-cyclin E peptide binding, activator screen. hit rate 0.13% among 650,000; in the data active = normalized activity above about 1.9%;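 note: purified mutant Fbw7 with reduced substrate affinity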
# MITF primary: inhibitors of human MITF; AlphaScreen MITF homodimerization, bead proximity signal; inhibition, % at 2.6 µM; hit rate 0.91% among 650,000; AID 1259374; in the data active = inhibition above about 50%;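 note: 0% = vehicle wells with protein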
# Target sequence (O75030 whole entry, looked up): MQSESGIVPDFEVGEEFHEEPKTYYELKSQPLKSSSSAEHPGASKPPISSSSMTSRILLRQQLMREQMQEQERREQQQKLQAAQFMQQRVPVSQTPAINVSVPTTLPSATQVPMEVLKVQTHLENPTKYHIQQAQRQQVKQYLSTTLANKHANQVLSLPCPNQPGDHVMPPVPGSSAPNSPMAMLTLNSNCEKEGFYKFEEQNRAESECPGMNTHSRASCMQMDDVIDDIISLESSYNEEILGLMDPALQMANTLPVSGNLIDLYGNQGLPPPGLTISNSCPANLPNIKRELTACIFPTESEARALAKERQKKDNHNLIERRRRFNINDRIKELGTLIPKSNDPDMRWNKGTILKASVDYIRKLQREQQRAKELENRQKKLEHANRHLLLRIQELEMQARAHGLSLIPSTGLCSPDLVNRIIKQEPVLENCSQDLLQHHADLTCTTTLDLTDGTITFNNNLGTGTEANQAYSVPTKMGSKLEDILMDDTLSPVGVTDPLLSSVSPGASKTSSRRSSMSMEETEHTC
# TEAD-YAP block: TEAD-YAP interaction inhibition | HEK-TIYL cells, TEAD-Gal4/YAP UAS-luciferase luminescence | inhibition, % at 9.12 µM | hit rate 1.4% among 640,000 | AID 1259422; in the data active = inhibition above about 32%;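 note: 0% = median of test compound wells and 100% = reference inhibitor wells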
# * marks the source's active call; other numbers are inactive results.
SMILES,GPR151 activ,FBW7 act,MITF primary,TEAD-YAP block
CCCCC(=O)Nc1ccccc1-c1nnn(CC(=O)Nc2ccc3c(c2)OCCO3)n1,-1,2.3*,13,12
CCOc1ccc(-c2cn(-c3ccccc3)c3[n+]2CCS3)cc1,3,0,7,65*
COc1ccc(C2Oc3ccccc3C3=C2C(c2cccs2)n2ncnc2N3)cc1OC (centres undefined),0,0,7,52*
Cc1ccc(C(=O)c2ccc(N)cc2)cc1C,2,0,34,52*
O=C(Nc1nccs1)c1cc2ccccc2o1,-9,0,-7,58*
CC1=NN(c2ccc([N+](=O)[O-])cc2)C(=O)/C1=C\c1ccc(C)o1,3,0,81*,2
Cc1cccc(NC(=O)CSc2nnc(CNC(=O)c3ccc(C(C)(C)C)cc3)n2-c2ccc([N+](=O)[O-])cc2)c1,-1,0,11,4
COc1ccc(C2Nc3ccccc3C(=O)N2NC(=O)c2ccc([N+](=O)[O-])cc2)c(OC)c1 (centres undefined),-1,0,11,1
NC(=O)c1ccc(-c2ncc(C(=O)Nc3ccc(N4CCOCC4)cc3)s2)cc1,3,0,2,-5
CCn1c(/C=C2/C(=O)Nc3ccccc32)nc2ccccc2c1=O,2,0,3,5
CCOc1ccc(NS(=O)(=O)c2ccc3[nH]c(=O)cc(C(=O)O)c3c2)cc1,-1,0,24,-10
CC1=C(C(=O)NCCc2ccc(S(N)(=O)=O)cc2)C2(CCC(C)CC2)OC1=O (centres undefined),-2,2.0*,19,-7
Cc1ccc(CNC(=O)CSCc2ccc(F)cc2)cc1,0,0,2,-1
CCC(C)(C)NC(=O)C(OC(=O)c1ccco1)c1ccc(C)cc1 (centres undefined),0,1.9*,8,-3
COc1cc(C2CC(=O)Nc3cc4c(cc32)OCO4)c(Br)c(OC)c1OC (centres undefined),-1,0,-3,51*
COc1cccc(C(=O)Nc2nc3ccc(-c4cn[nH]c4)cc3s2)c1,0,0,8,25
C=CCN1/C(=C/c2cc[n+](C)cc2)Sc2ccccc21,1,0,14,87*
CC(=O)NC(CC(C)C)c1nnc2n1CCN(Cc1ccc(CN3CCCC3)s1)CC2 (centres undefined),0,0,-4,-1
O=CN1CCN(C(=O)c2ccccc2Cl)CC1,1,0,10,-3
COc1ccc(C(=O)Nc2cccc(C)c2)cc1,-9,0,-4,66*
Cc1ccc(C2CC(c3cccs3)=NN2C(=O)CSc2nnc(CNC(=O)COc3ccccc3)n2-c2cccc(C)c2C)cc1 (centres undefined),-1,0,-10,-1
COc1ccc(-n2nc3cc(C)c(NC(=O)COc4ccc(C)cc4)cc3n2)cc1,-1,0,3,-3
Cc1ccc(/C=C(\C#N)C(=O)Nc2cccc(Cl)c2Cl)o1,0,0,8,-2
COc1cccc(C2C(C#N)=C(N)Oc3ccc4ccccc4c32)c1 (centres undefined),-1,0,17,50*
O=C(O)c1ccc2c(c1)C1C=CCC1C(C(=O)O)N2 (centres undefined),0,-1,25,5
SMILES,GPR151 activ,FBW7 act,MITF primary,TEAD-YAP block
CC(C)(C)C1CCc2c(sc3nc(CCC(=O)N4CCN(c5ccccn5)CC4)[nH]c(=O)c23)C1 (centres undefined),2,0,-3,78*
CCc1nnc(NC(=O)CSc2nnc3n(N)cnn23)s1,1,0,15,2
COc1ccc(C2=N/C(=C\c3sccc3C)C(=O)O2)cc1Br,0,0,-11,4
CCOC(=O)C1=C(c2ccccc2)S/C(=C2/C(=S)C(C)(C)N(C(C)=O)c3ccc(OC)cc32)S1,-2,0,27,-3
NNC(=O)/C(=C\c1cccs1)NC(=O)c1ccccc1,0,0,2,33*
Cc1cccc(NC(=S)NC(=O)c2ccco2)n1,-1,0,17,-5
CCOc1ccc(NC(=O)Nc2ccc(I)cc2)cc1,2,0,-15,-8
COc1ccccc1NS(=O)(=O)c1ccc(Br)c(C(=O)Nc2ccccc2)c1,2,0,11,5
NC(=O)c1ccc(-c2cc(NCCc3ccc(O)cc3)nc(N)n2)cc1,-2,0,-8,-13
CC(C)N1CCN(Cc2ccc3c(c2)Cc2ccccc2-3)CC1CCO (centres undefined),-1,0,6,12
Nc1nccc(-c2ccc3nc(C4COc5ccc(C(=O)NCCc6ccccn6)cc5C4)[nH]c3c2)n1 (centres undefined),1,9.0*,11,-6
CC(C)(C)NC(=O)c1cccc(NC(=O)c2cccc(O)c2)c1,-1,0,14,34*
N#Cc1cc(-c2ccnc(Nc3ccc(CN4CCCCC4)cc3)n2)cc(N2CCOCC2)c1,0,0,1,36*
CC(C)C(=O)NC(c1ccco1)c1ccc2cccnc2c1O (centres undefined),-2,-2,44,64*
CC(C)Cc1ccc(-c2cc(C(=O)N/N=C/c3ccncc3)[nH]n2)cc1,0,0,6,45*
Cc1ccc(CCC(=O)Nc2ncc(Cc3ccccc3Cl)s2)o1,0,0,-5,56*
COc1cc(Nc2nc3ccc(C(=O)NCc4cccnc4)cc3s2)cc(OC)c1OC,3,0,6,42*
NC(=O)c1ccccc1NC(=O)/C=C/c1ccc(Cl)cc1,-3,0,3,-55
COc1cccc(C2(O)CSC3=C(C#N)C(c4cccc(Cl)c4)CC(=O)N32)c1 (centres undefined),0,0,24,67*
Cc1nc2ccccc2c(=O)n1/N=C/c1ccc(O)c(O)c1O,0,0,57*,3
CCOc1ccc(NC(=O)c2ccc(F)c(S(=O)(=O)N(CC)CC)c2)cc1,0,0,-6,37*
Fc1ccc(-c2cc(NCCCN3CCOCC3)nc(-c3ccccn3)n2)cc1,-1,-1,-13,10
OC(CNCC1CCCO1)COc1ccc(OCC(O)CNCC2CCCO2)cc1 (centres undefined),1,0,9,2
CC(=O)N1CCc2c(sc(NC(=O)CCc3ccccc3)c2C#N)C1,1,0,-4,54*
Cc1ccc(-c2cccc3cnc(Nc4ccc(-n5cnc(C)n5)cc4)nc23)cn1,-2,1,13,61*
SMILES,GPR151 activ,FBW7 act,MITF primary,TEAD-YAP block
COc1cc(NC(=O)c2ccnc(N3CCN(c4ccccn4)CC3)c2)cc(OC)c1OC,0,0,4,14
COc1ccc(Cl)cc1C(=O)Nc1ccc2oc(-c3ccc(C(C)(C)C)cc3)nc2c1,0,0,8,38*
COc1cc(NS(=O)(=O)c2ccc3c(c2)Cc2ccccc2-3)cc(OC)c1OC,5,0,9,42*
Cc1ccc2c(c1)N(C(=O)N1CCC(C(=O)N3CCCCCC3)CC1)CC(C)O2 (centres undefined),-1,0,-3,10
CCN1CCN(C(=O)c2cc3c(=O)[nH]c4ccc(C)cc4c3s2)CC1,1,0,18,37*
Cc1cc(C)n(-c2cc(N/N=C/c3ccc(O)cc3O)ncn2)n1,2,0,18,85*
COc1ccc(C(=O)NC(=S)Nc2cccc(S(=O)(=O)N3CCOCC3)c2)cc1,-2,1,6,44*
C=CCNc1nc2c(c(=O)n(C)c(=O)n2C)n1Cc1ccccc1,2,0,14,34*
COc1ccc(CCN(C)C2CCCN(C(=O)CCc3c(C)noc3C)C2)cc1OC (centres undefined),0,0,8,-5
